{
  "source": "PubChem BioAssay (EPA / NIEHS)",
  "note": "Inconclusive results are not listed. Activity calls are given as the source filed them. Rule for the calls: active = hit-call score of the fitted dose curve at least 0.9, where 1 is the maximum; inconclusive = response in the unintended direction; inactive = score below 0.9.",
  "data": [
    {"read-out": "Glyceraldehyde-3-phosphate dehydrogenase (Homo sapiens) (UniProt P04406)", "experiment": "CLD_GAPDH_48hr: CellzDirect (CLD) Gene Expression Assay for Baseline Control (Glyceraldehyde 3-phosphate dehydrogenase) at 48 hours (AID 2283706);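 note: active means higher GAPDH mRNA than DMSO vehicle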", "summary_of_the_method": "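GAPDH baseline-control readout: qNPA chemiluminescent mRNA quantitation in human liver primary cells 48 h after daily dosing on two consecutive days, vehicle 0.2% DMSO; gain of signal fitted against DMSO, cytotoxicity flagged by phase-contrast morphology.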", "values": [
      {"smiles": "C=CCOC(=O)C(C)(C)OC(=O)c1cc(-n2c(=O)cc(C(F)(F)F)n(C)c2=O)ccc1Cl", "outcome": "inactive"},
      {"smiles": "Cc1cnc(C2=NC(C)(C(C)C)C(=O)N2)c(C(=O)O)c1", "note": "(configuration not stated)", "outcome": "inactive"},
      {"smiles": "COc1cc(Cl)c(OC)cc1Cl", "outcome": "inactive"},
      {"smiles": "CNC(=O)N(C)c1nnc(C(C)(C)C)s1", "outcome": "inactive"},
      {"smiles": "Nc1cnn(-c2ccccc2)c(=O)c1Cl", "outcome": "inactive"},
      {"smiles": "CS(=O)(=O)c1cc(C(F)(F)F)ccc1C(=O)c1cnoc1C1CC1", "outcome": "inactive"},
      {"smiles": "CC(C)C1(C)N=C(c2ncccc2C(=O)O)NC1=O", "note": "(configuration not stated)", "outcome": "inactive"},
      {"smiles": "COC(=O)NS(=O)(=O)c1ccc(N)cc1", "outcome": "inactive"},
      {"smiles": "CC(C)N1C(=O)c2ccccc2NS1(=O)=O", "outcome": "inactive"},
      {"smiles": "CC1(C)CON(Cc2ccccc2Cl)C1=O", "outcome": "inactive"},
      {"smiles": "Cc1ccc(N=CN(C)C=Nc2ccc(C)cc2C)c(C)c1", "outcome": "inactive"},
      {"smiles": "CN=C=S", "outcome": "inactive"},
      {"smiles": "CCCC(=NOCC)C1=C(O)CC(CC(C)SCC)CC1=O", "note": "(configuration not stated)", "outcome": "inactive"}
    ]},
    {"read-out": "organic anion transporter (SLCO1B1), SLCO1B1 (gene 10599)", "experiment": "CLD_SLCO1B1_48hr: CellzDirect (CLD) Gene Expression Assay for organic anion transporter (SLCO1B1) at 48 hours (AID 2283707)", "summary_of_the_method": "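SLCO1B1 transcript quantified by qNPA with chemiluminescent readout after 48 h of once-daily chemical exposure. Cultured human primary hepatocytes came from two donors, with 0.2% DMSO vehicle; positive-direction fitting against DMSO, cytotoxicity flagged by morphology.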", "values": [
      {"smiles": "O=P(O)(O)CCCl", "outcome": "inactive"},
      {"smiles": "COc1cc(Cl)c(OC)cc1Cl", "outcome": "inactive"},
      {"smiles": "Nc1c(Cl)c(Cl)nc(C(=O)O)c1Cl", "outcome": "inactive"},
      {"smiles": "CNC(=O)N(C)c1nnc(C(C)(C)C)s1", "outcome": "inactive"},
      {"smiles": "Nc1cnn(-c2ccccc2)c(=O)c1Cl", "outcome": "inactive"},
      {"smiles": "CS(=O)(=O)c1cc(C(F)(F)F)ccc1C(=O)c1cnoc1C1CC1", "outcome": "inactive"},
      {"smiles": "CC(C)C1(C)N=C(c2ncccc2C(=O)O)NC1=O", "note": "(configuration not stated)", "outcome": "inactive"},
      {"smiles": "COC(=O)NS(=O)(=O)c1ccc(N)cc1", "outcome": "inactive"},
      {"smiles": "CC(C)N1C(=O)c2ccccc2NS1(=O)=O", "outcome": "inactive"},
      {"smiles": "CCN(CC)C(=O)C(C)Oc1cccc2ccccc12", "note": "(configuration not stated)", "outcome": "inactive"},
      {"smiles": "COc1ccc(-c2ccccc2)cc1NNC(=O)OC(C)C", "outcome": "inactive"},
      {"smiles": "CCCC(=NOCC)C1=C(O)CC(CC(C)SCC)CC1=O", "note": "(configuration not stated)", "outcome": "inactive"}
    ]},
    {"read-out": "glucuronosyltransferase (UGT1A1), UGT1A1 (gene 54658)", "experiment": "CLD_UGT1A1_48hr: CellzDirect (CLD) Gene Expression Assay for glucuronosyltransferase (UGT1A1) at 48 hours (AID 2283709);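 note: actives increase expression relative to DMSO so potency refers to induction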", "summary_of_the_method": "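Quantitative nuclease protection assay (chemiluminescent) for UGT1A1 mRNA at 48 h in human hepatocyte cultures from two donors, redosed daily with fresh solutions. Induction fitted relative to 0.2% DMSO; phase-contrast morphology annotated cytotoxicity.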", "values": [
      {"smiles": "COC(=O)N(C(=O)N1CO[C@@]2(C(=O)OC)Cc3cc(Cl)ccc3C2=N1)c1ccc(OC(F)(F)F)cc1", "outcome": "inactive"},
      {"smiles": "C=CCOC(=O)C(C)(C)OC(=O)c1cc(-n2c(=O)cc(C(F)(F)F)n(C)c2=O)ccc1Cl", "outcome": "inactive"},
      {"smiles": "CC(C)Nc1nc(Cl)nc(NC(C)C)n1", "AC50": "5.88 µM (active)"},
      {"smiles": "CCN(CC)c1nc(C)cc(OP(=S)(OC)OC)n1", "outcome": "inactive"},
      {"smiles": "O=P(O)(O)CCCl", "outcome": "inactive"},
      {"smiles": "COc1cc(Cl)c(OC)cc1Cl", "outcome": "inactive"},
      {"smiles": "Nc1c(Cl)c(Cl)nc(C(=O)O)c1Cl", "outcome": "inactive"},
      {"smiles": "CCSC(=O)N1CCCCCC1", "outcome": "inactive"},
      {"smiles": "CC1(C)C(C=C(Cl)Cl)C1C(=O)OC(C#N)c1cccc(Oc2ccccc2)c1", "note": "(configuration not stated)", "AC50": "6.03 µM (active)"},
      {"smiles": "CNC(=O)N(C)c1nnc(C(C)(C)C)s1", "outcome": "inactive"},
      {"smiles": "O=C(Nc1ccccc1-c1ccc(Cl)cc1)c1cccnc1Cl", "outcome": "inactive"},
      {"smiles": "CCC(C)n1c(=O)[nH]c(C)c(Br)c1=O", "note": "(configuration not stated)", "outcome": "inactive"},
      {"smiles": "CCOC(=O)C(C)OC(=O)c1cc(Oc2ccc(C(F)(F)F)cc2Cl)ccc1[N+](=O)[O-]", "note": "(configuration not stated)", "AC50": "7 µM (active)"},
      {"smiles": "CC(C)(C)C(=O)C(Oc1ccc(Cl)cc1)n1cncn1", "note": "(configuration not stated)", "outcome": "inactive"},
      {"smiles": "CCOc1nc(F)cc2nc(S(=O)(=O)Nc3c(Cl)cccc3Cl)nn12", "outcome": "inactive"},
      {"smiles": "CS(=O)(=O)c1cc(C(F)(F)F)ccc1C(=O)c1cnoc1C1CC1", "outcome": "inactive"},
      {"smiles": "CC(C)C1(C)N=C(c2ncccc2C(=O)O)NC1=O", "note": "(configuration not stated)", "outcome": "inactive"},
      {"smiles": "CC(C)NC(=O)N1CC(=O)N(c2cc(Cl)cc(Cl)c2)C1=O", "outcome": "inactive"},
      {"smiles": "Cc1cc(C)nc(Nc2ccccc2)n1", "outcome": "inactive"},
      {"smiles": "COC(=O)NS(=O)(=O)c1ccc(N)cc1", "outcome": "inactive"},
      {"smiles": "CC(C)N1C(=O)c2ccccc2NS1(=O)=O", "outcome": "inactive"},
      {"smiles": "COP(=S)(OC)Oc1ccc([N+](=O)[O-])c(C)c1", "AC50": "5.37 µM (active)"},
      {"smiles": "CCCCOCN(C(=O)CCl)c1c(CC)cccc1CC", "outcome": "inactive"},
      {"smiles": "CC1(C)CON(Cc2ccccc2Cl)C1=O", "outcome": "inactive"},
      {"smiles": "CCN(CC)C(=O)C(C)Oc1cccc2ccccc12", "note": "(configuration not stated)", "AC50": "3.1 µM (active)"},
      {"smiles": "COc1ccc(-c2ccccc2)cc1NNC(=O)OC(C)C", "outcome": "inactive"},
      {"smiles": "N#Cc1c[nH]cc1-c1cccc2c1OC(F)(F)O2", "outcome": "inactive"},
      {"smiles": "CCOP(=S)(OCC)Oc1nc(Cl)n(C(C)C)n1", "AC50": "1.9 µM (active)"},
      {"smiles": "CCNC(=O)NC(=O)C(C#N)=NOC", "outcome": "inactive"},
      {"smiles": "CN=C=S", "outcome": "inactive"},
      {"smiles": "CCCC(=NOCC)C1=C(O)CC(CC(C)SCC)CC1=O", "note": "(configuration not stated)", "outcome": "inactive"}
    ]},
    {"read-out": "sulfotransferase (SULT2A), SULT2A1 (gene 6822)", "experiment": "CLD_SULT2A_48hr: CellzDirect (CLD) Gene Expression Assay for sulfotransferase (SULT2A) at 48 hours (AID 2283710);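 note: hits raise SULT2A1 transcript above the 0.2% DMSO vehicle baseline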", "summary_of_the_method": "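SULT2A1 transcript measured by qNPA chemiluminescence in human primary hepatocyte cultures after 48 h, with fresh dosing solutions on two consecutive days; gain-of-signal fitting against 0.2% DMSO vehicle; cytotoxicity annotated from phase-contrast morphology.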", "values": [
      {"smiles": "COC(=O)N(C(=O)N1CO[C@@]2(C(=O)OC)Cc3cc(Cl)ccc3C2=N1)c1ccc(OC(F)(F)F)cc1", "outcome": "inactive"},
      {"smiles": "Cc1cnc(C2=NC(C)(C(C)C)C(=O)N2)c(C(=O)O)c1", "note": "(configuration not stated)", "outcome": "inactive"},
      {"smiles": "CC(C)Nc1nc(Cl)nc(NC(C)C)n1", "outcome": "inactive"},
      {"smiles": "CCN(CC)c1nc(C)cc(OP(=S)(OC)OC)n1", "outcome": "inactive"},
      {"smiles": "O=P(O)(O)CCCl", "outcome": "inactive"},
      {"smiles": "COc1cc(Cl)c(OC)cc1Cl", "outcome": "inactive"},
      {"smiles": "Cn1c(-c2ccccc2)cc(-c2ccccc2)[n+]1C", "outcome": "inactive"},
      {"smiles": "CC1(C)C(C=C(Cl)Cl)C1C(=O)OC(C#N)c1cccc(Oc2ccccc2)c1", "note": "(configuration not stated)", "outcome": "inactive"},
      {"smiles": "O=C(Nc1ccccc1-c1ccc(Cl)cc1)c1cccnc1Cl", "outcome": "inactive"},
      {"smiles": "CCC(C)n1c(=O)[nH]c(C)c(Br)c1=O", "note": "(configuration not stated)", "outcome": "inactive"},
      {"smiles": "CCOC(=O)C(C)OC(=O)c1cc(Oc2ccc(C(F)(F)F)cc2Cl)ccc1[N+](=O)[O-]", "note": "(configuration not stated)", "AC50": "4.61 µM (active)"},
      {"smiles": "CC(C)(C)C(=O)C(Oc1ccc(Cl)cc1)n1cncn1", "note": "(configuration not stated)", "outcome": "inactive"},
      {"smiles": "Nc1cnn(-c2ccccc2)c(=O)c1Cl", "outcome": "inactive"},
      {"smiles": "CCOc1nc(F)cc2nc(S(=O)(=O)Nc3c(Cl)cccc3Cl)nn12", "outcome": "inactive"},
      {"smiles": "CS(=O)(=O)c1cc(C(F)(F)F)ccc1C(=O)c1cnoc1C1CC1", "outcome": "inactive"},
      {"smiles": "Cc1cc(C)nc(Nc2ccccc2)n1", "outcome": "inactive"},
      {"smiles": "COC(=O)NS(=O)(=O)c1ccc(N)cc1", "outcome": "inactive"},
      {"smiles": "CC(C)N1C(=O)c2ccccc2NS1(=O)=O", "outcome": "inactive"},
      {"smiles": "COP(=S)(OC)Oc1ccc([N+](=O)[O-])c(C)c1", "outcome": "inactive"},
      {"smiles": "CCCCOCN(C(=O)CCl)c1c(CC)cccc1CC", "outcome": "inactive"},
      {"smiles": "CC1(C)CON(Cc2ccccc2Cl)C1=O", "outcome": "inactive"},
      {"smiles": "CCN(CC)C(=O)C(C)Oc1cccc2ccccc12", "note": "(configuration not stated)", "AC50": "33 µM (active)"},
      {"smiles": "COc1ccc(-c2ccccc2)cc1NNC(=O)OC(C)C", "outcome": "inactive"},
      {"smiles": "CCOP(=S)(OCC)Oc1nc(Cl)n(C(C)C)n1", "outcome": "inactive"},
      {"smiles": "CCNC(=O)NC(=O)C(C#N)=NOC", "outcome": "inactive"},
      {"smiles": "CCCC(=NOCC)C1=C(O)CC(CC(C)SCC)CC1=O", "note": "(configuration not stated)", "outcome": "inactive"}
    ]}
  ]
}
